Reference: ChEMBL document CHEMBL3988442, “University of Dundee, Small-Polar-MMV Screening Library” (2021)
For some of these results: Entries with a potency or affinity are not part of this list.

Columns and labels:
Set-up in all cases: scale not given: direction of the effect not stated beside the values
[1] = target: Protein translocase subunit SecA (Escherichia coli (strain K12)) (UniProt P10408); assay: Assay to Identify E. coli SecA ATPase Inhibitors; format: functional; details: 30 µM
[2] = target: T1, Ubiquitin-activating enzyme e1, putative (Leishmania donovani (strain BPK282A1)) (UniProt E9BSI1); assay: Leishmania donovani Ubiquitin Activating Enzyme (LdE1); format: functional; details: 30 µM
T1 sequence (whole entry): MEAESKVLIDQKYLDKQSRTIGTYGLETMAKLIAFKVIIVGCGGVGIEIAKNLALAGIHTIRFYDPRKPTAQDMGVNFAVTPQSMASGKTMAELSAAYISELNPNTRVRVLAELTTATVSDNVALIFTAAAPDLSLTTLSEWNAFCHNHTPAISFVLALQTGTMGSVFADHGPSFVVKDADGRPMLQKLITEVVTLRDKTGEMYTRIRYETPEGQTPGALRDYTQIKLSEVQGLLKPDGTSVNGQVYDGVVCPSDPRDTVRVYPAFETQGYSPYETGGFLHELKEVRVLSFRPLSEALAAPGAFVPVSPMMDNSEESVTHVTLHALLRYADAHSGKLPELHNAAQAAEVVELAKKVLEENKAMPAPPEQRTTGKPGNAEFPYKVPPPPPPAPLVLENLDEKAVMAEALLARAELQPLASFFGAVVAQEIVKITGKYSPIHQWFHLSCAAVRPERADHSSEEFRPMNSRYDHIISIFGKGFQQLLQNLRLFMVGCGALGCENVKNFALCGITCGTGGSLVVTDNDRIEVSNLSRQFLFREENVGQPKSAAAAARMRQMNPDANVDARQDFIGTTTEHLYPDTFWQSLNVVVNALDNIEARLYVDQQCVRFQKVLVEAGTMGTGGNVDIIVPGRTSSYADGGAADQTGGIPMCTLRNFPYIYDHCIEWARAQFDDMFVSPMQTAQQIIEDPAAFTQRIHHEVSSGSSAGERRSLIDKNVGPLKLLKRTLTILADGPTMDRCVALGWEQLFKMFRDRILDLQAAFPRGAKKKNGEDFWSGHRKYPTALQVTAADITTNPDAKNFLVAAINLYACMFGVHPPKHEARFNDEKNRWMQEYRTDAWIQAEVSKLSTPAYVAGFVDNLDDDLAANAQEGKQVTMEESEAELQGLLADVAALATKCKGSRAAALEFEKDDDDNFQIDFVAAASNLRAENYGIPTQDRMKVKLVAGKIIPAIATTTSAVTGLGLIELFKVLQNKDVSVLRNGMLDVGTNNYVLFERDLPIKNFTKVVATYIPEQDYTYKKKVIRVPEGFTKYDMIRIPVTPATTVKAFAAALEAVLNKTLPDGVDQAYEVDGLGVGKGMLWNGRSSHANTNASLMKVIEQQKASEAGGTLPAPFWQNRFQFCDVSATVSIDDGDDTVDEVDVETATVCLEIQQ

[3] = target: AMP-activated protein kinase, AMPK (Homo sapiens) (UniProt P54646+O43741+P54619+Q9UGJ0+Q9Y478+Q13131+Q9UGI9); assay: AMP-dependent Kinase enzyme assay. An in vitro enzyme assay that detects ADP turnover that is directly proportional to AMPK activity. This uses naive AMPK that is activated during the assay with MK-8722; format: functional; details: 30 µM
[4] = target: Sialic acid-binding Ig-like lectin 9 (Homo sapiens) (UniProt Q9Y336); assay: Hs-Siglec9 ALPHAscreen SOP 20170721; details: 10 µM
Trypanosoma cruzi = assay: Trypanosoma cruzi phosphomannomutase and mannose-1-phosphate guanylyltransferase assay; format: functional; details: 10 µM
[5] = target: T2, Arginase-2, mitochondrial (Homo sapiens) (UniProt P78540); assay: in vitro enzyme assay to detect the production of urea directly proportional to the activity of Arginase II; format: functional; details: 33.3 µM; further: in the data most compounds retested in dose-response had high values
T2 sequence (whole entry): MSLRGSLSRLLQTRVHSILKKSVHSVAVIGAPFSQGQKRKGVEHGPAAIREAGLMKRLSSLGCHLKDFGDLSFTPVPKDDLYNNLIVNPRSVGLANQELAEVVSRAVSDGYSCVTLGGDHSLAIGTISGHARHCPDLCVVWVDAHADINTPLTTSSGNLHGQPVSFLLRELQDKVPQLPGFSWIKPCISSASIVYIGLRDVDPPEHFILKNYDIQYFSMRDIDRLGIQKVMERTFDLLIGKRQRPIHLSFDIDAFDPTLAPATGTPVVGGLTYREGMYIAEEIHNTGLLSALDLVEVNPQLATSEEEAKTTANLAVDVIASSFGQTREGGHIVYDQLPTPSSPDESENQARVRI

[6] = target: T3, Proteasome subunit beta (Trypanosoma cruzi) (UniProt O96673); assay: Trypanosoma cruzi proteasome chymotrypsin-like activity (TcProtChymo) assay.; further: in the data most compounds retested in dose-response had high values; format: functional; details: 9.37 µM
T3 sequence (whole entry): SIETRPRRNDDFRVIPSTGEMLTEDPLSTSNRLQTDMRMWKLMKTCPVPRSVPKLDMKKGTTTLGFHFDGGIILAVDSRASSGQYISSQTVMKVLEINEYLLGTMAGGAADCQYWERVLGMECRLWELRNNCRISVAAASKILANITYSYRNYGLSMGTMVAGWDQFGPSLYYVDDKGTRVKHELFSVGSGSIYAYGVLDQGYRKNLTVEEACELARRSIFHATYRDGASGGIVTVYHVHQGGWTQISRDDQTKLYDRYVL

Homo sapiens = species on record: Homo sapiens; assay: To identify inhibition of the IFN signalling (Jak-Stat) pathway via expression of an eGFP reporter gene under the control of an IFN-stimulated response element (ISRE) containing MxA promoter.; format: functional; details: 30 µM
[7] = target: T4, Tyrosyl-tRNA synthetase, putative (Trypanosoma cruzi (strain CL Brener)) (UniProt Q4DSP6); assay: Trypanosoma cruzi tyrosyl tRNA synthetase (TcYRS) _High Tyrosine SOP; format: functional; details: 30 µM; further: in the data most compounds retested in dose-response had high values
T4 sequence (whole entry): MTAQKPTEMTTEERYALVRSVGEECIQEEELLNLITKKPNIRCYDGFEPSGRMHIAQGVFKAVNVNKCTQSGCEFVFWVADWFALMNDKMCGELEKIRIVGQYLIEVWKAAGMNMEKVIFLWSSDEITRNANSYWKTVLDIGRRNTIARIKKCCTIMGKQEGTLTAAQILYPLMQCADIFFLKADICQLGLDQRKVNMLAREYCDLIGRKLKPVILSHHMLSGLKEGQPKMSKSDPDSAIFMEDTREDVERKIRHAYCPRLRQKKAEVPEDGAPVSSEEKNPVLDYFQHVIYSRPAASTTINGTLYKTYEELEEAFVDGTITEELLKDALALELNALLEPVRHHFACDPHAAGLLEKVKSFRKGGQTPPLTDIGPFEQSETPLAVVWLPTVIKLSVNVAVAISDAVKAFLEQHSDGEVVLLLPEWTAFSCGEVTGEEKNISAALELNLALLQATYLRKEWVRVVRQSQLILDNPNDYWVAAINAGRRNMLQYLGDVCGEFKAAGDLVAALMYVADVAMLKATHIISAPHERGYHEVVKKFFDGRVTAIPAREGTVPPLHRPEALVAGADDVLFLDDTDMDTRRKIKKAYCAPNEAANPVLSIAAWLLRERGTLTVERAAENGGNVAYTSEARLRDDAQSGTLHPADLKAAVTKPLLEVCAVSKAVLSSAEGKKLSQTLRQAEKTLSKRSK

[8] = target: T4, Tyrosyl-tRNA synthetase, putative (Trypanosoma cruzi (strain CL Brener)); assay: Trypanosoma cruzi tyrosyl tRNA synthetase (TcYRS) SOP; format: functional; details: 30 µM
[9] = target: Chromo domain-containing protein 1 (Saccharomyces cerevisiae (strain ATCC 204508 / S288c) (Baker's yeast)) (UniProt P32657); assay: ScCHD-1 Enzyme Inhibition Assay; format: functional; details: 30 µM; further: in the data most compounds retested in dose-response had high values
Chain of Chromo domain-containing protein 1 (Saccharomyces cerevisiae (strain ATCC 204508 / S288c) (Baker's yeast)) (P32657 whole entry, the tested form may be a part): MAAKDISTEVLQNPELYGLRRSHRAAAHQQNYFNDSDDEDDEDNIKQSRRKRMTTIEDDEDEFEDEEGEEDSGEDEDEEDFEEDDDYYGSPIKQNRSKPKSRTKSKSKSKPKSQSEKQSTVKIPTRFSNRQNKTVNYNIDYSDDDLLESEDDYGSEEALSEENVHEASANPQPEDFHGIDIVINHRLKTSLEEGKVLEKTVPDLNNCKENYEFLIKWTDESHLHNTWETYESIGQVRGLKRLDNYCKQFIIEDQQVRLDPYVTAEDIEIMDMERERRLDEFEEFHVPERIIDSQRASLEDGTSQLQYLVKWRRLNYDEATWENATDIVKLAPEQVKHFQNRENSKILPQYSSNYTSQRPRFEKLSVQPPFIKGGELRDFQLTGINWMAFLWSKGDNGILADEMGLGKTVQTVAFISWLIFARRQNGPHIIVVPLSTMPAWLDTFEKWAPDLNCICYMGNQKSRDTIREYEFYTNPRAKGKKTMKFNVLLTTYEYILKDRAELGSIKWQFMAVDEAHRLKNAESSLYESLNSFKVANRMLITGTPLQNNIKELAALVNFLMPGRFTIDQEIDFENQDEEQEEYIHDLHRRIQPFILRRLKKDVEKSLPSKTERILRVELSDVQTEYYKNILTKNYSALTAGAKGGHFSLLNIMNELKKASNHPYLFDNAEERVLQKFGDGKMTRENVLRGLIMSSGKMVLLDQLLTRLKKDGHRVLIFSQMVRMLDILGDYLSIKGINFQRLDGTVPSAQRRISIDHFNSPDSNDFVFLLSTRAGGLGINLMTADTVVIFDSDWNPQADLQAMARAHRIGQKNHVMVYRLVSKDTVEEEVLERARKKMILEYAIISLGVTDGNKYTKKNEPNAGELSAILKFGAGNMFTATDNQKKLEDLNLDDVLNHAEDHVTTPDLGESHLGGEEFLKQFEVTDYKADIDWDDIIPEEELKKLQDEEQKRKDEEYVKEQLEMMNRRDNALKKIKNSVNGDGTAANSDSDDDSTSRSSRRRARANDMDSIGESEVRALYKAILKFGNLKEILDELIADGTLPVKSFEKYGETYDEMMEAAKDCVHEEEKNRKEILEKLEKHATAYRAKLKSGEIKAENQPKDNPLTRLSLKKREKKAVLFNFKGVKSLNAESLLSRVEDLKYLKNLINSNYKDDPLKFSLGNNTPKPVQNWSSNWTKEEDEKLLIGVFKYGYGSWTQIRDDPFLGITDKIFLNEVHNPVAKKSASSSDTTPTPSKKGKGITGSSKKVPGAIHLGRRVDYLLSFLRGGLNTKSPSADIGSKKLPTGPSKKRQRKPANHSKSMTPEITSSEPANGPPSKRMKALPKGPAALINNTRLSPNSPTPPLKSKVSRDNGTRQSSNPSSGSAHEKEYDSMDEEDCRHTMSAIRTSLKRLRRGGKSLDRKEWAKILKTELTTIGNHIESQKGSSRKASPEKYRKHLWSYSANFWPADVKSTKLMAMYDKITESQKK

Chain of Sialic acid-binding Ig-like lectin 9 (Homo sapiens) (Q9Y336 whole entry): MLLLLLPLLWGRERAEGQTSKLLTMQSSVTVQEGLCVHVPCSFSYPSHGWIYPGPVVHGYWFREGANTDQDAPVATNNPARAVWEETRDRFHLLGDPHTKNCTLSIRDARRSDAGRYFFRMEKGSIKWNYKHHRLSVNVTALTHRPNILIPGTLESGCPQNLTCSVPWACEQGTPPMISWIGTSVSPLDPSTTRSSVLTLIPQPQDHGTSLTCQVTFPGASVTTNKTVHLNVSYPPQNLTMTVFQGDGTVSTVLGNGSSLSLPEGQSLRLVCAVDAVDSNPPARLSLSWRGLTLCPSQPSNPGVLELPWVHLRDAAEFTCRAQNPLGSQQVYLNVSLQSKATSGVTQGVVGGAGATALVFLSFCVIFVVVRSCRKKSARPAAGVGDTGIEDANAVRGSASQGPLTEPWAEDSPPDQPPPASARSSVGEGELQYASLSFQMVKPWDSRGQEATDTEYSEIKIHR
Chain of Protein translocase subunit SecA (Escherichia coli (strain K12)) (P10408 whole entry): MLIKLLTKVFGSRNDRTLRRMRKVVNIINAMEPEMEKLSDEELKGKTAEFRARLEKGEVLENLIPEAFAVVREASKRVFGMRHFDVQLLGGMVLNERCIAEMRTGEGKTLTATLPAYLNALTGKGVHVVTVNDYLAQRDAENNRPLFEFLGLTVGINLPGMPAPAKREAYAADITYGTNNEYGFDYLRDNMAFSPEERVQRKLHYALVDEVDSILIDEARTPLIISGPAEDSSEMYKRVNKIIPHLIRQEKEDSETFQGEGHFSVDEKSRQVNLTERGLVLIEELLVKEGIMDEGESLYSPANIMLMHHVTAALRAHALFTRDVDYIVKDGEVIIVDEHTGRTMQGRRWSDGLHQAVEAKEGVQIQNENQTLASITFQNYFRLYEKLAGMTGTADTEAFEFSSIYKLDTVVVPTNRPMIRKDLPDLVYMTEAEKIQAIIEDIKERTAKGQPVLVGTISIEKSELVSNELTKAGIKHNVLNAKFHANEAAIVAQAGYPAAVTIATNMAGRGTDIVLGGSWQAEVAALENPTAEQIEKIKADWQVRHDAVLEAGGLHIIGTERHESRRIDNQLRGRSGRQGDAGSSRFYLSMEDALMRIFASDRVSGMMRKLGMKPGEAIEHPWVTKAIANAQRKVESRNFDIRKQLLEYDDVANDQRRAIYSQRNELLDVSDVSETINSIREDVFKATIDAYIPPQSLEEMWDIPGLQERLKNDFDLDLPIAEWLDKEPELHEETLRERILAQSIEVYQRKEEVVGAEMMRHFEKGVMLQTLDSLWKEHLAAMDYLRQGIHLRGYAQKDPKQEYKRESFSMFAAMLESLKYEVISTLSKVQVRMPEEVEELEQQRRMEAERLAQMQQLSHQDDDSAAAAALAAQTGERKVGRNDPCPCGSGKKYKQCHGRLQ

Structure (SMILES)	Percent Effect [1] [%]	Percent Effect [2] [%]	Percent Effect [3] [%]	Percent Effect [4] [%]	Percent Effect (Trypanosoma cruzi) [%]	Percent Effect [5] [%]	Percent Effect [6] [%]	Percent Effect (Homo sapiens) [%]	Percent Effect [7] [%]	Percent Effect [8] [%]	Percent Effect [9] [%]
COc1ccc(C2=CCN(C(=O)C3CC(=O)N(C4CC4)C3)CC2)cc1 (stereo unspecified)	-3.27	-5.26	2.62	-10.1	-2.15	2.16	1.61	19.9	2.46	-6.17	-1.27
Cc1nccn1CCC1CCCCN1Cc1ccncc1 (stereo unspecified)	-5.73	8	-13	-0.0054	-2.63	0.521	13.8	25.9	2.73	13.6	-6.06
Cc1cc(CNCc2c(C)nn(C)c2N2CCOCC2)no1	-3.31	10.5	-9.93	7.93	7.14	3.06	3.68	-11.7	3.43	19.5	-11
COc1ccc(C2CCCN2C(=O)NCCNc2ncccn2)cc1 (stereo unspecified)	0.96	2.74	-8.6	-2.28	-7.83	6.36	19.3	16.6	5.38	12.5	-6.8
COCC(=O)N1CCN(C(=O)c2scnc2C)CC1	-4.41	7.89	1.74	5.01	2.82	-4.73	12.4	19.8	1.06	10.4	0.643
COc1cc(N2C[C@@H]3COC[C@]3(COCc3cccc(C)n3)C2)ncn1	-0.6	2.7	3.71	5.38	4.79	0.955	17.7	27.6	1.08	2.56	2.03
CC(NCc1ccccc1Br)c1ccc2[nH]c(=O)[nH]c2c1 (stereo unspecified)	-1.71	-18.9	-5.22	10.9	5.19	-0.401	-0.18	25.5	-0.493	6.17	-4.59
CCCN(Cc1ccccc1)Cn1nc(C)c2c(C)onc2c1=O	-7	10.8	-10.2	25.6	4.62	-4.81	1.98	8.04	5.42	18.5	-13.4
CCn1ccnc1CN1C[C@@H](CN2CCCC2)[C@@H](CO)C1	-6.84	-2.7	-3.35	7.12	-4.44	-1.91	8.28	-5.58	1.59	7.32	-1.85
Cc1cc(CN(C)C(=O)c2cccc(N3CCCC3=O)c2)no1	-1.16	20.2	-7.29	-9	-4.25	-0.76	12.2	13.3	3.45	16.5	-4.16
COCc1c(C(=O)O)nnn1Cc1cccc(C(F)(F)F)c1	-0.917	9.33	-2.19	0.663	-4.13	-8.98	14.1	5.79	3.17	10.3	-10.2
